# In the library only some 4.8% were active in any assay of this set; here they are far more common.
# ATXN2 expr inh – reduces ATXN2 reporter expression in HEK-293 cells. HEK-293 ATXN2-luciferase reporter, luminescence, 24 h. Potency, µM (titrated, usually from 57 µM), for the others: at the top dose activity change, negative = inhibition, usual class: inhibitors. 360,000 tested, 0.72% active. AID 1745845; note: potency is the fitted concentration of half-maximal effect; % is set by controls: 0 for no effect and ±100 for the full control effect; nearly all actives have a fitted effect of over 55% in size
#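 ATXN2-luciferase reporter cells (luciferase flanked by upstream and downstream ATXN2 gene portions) were treated 24 h at 37 °C with compounds at up to 57 uM. SteadyGlo luminescence gave expression; GF-AFC fluorescence gave viability.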
# ATXN viability – viability counter-screen for ATXN expression inhibitors | S2 cells (HEK-293 line with an ATXN2-luciferase reporter) viability, CellTiter-Fluor protease fluorescence, 24 h | Potency, µM (highest dose often 56.7 µM), usual class: cytotoxic | 400,000 tested, 0.49% active | AID 651635; note: potency is the fitted concentration of half-maximal effect; nearly all actives have a fitted effect of over 40% in size
# USP1 inh – blocks the human USP1/UAF1 deubiquitinase complex; recombinant USP1/UAF1, Ub-Rhodamine cleavage fluorescence; Potency, µM (doses to about 57.1 µM), without a hit: top-dose activity change, negative = inhibition, usual class: inhibitors; 390,000 tested, 0.23% active; AID 743255; note: potency is the fitted concentration of half-maximal effect; % is set by controls: 0 for no effect and ±100 for the full control effect; nearly all actives have a fitted effect of over 60% in size
# Target sequence (O94782 whole entry, looked up): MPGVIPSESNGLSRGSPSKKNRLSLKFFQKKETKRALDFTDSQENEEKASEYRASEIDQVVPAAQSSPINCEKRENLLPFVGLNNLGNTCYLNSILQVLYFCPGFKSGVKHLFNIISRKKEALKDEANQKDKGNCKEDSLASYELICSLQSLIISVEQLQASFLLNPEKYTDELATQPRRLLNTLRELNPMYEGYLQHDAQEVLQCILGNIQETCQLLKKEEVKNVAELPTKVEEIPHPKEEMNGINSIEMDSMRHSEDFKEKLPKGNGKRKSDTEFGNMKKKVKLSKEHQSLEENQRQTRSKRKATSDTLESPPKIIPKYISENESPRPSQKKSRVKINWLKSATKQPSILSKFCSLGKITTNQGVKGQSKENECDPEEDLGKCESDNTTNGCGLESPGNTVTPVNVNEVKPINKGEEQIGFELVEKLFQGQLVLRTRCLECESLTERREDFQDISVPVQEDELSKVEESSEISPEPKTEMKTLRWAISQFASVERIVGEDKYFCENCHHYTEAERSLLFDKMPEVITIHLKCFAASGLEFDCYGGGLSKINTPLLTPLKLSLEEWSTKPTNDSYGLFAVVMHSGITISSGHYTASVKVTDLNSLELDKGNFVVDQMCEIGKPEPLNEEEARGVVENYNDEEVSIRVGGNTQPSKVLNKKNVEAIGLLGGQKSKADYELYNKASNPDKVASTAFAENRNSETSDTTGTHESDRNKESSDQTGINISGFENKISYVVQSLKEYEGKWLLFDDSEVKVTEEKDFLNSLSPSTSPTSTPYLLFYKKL
#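 In this screen, compounds sit with the deubiquitinase complex (1nM) for 15 min at room temperature before Ub-Rho is added at 150nM final. Fluorescence rise is then followed for 6 reads every 60 seconds.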
# IL1B secr inh – inflammasome signaling inhibition, IL-1 beta readout | THP-1 LPS/ATP IL-1B secretion, AlphaLISA, 16 h; active compounds read low | activity change, % at 57.5 µM | 360,000 tested, 4.7% active; in the data active = activity change below about -50%; inconclusive = mostly about -30% to -49%; note: % is set by controls: 0 for no effect and ±100 for the full control effect
#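 THP-1 cells pretreated 1 hr with compounds (up to 57.5 uM final), then stimulated with LPS (250 ng/mL final) plus ATP (1.25 mM final); secreted IL-1B measured by AlphaLISA after 16 hr, decreased signal indicating inhibition.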
# USP2a inh – blocks human ubiquitin-specific protease USP2a; USP2 core, Ub-CHOP2 coupled fluorogenic reporter, 485/531; Potency, µM (top dose mostly 38.3 µM), for inactives: at the top dose activity change, negative = inhibition, hits mostly inhibitors; O75604; 330,000 tested, 0.01% active; AID 463254;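 note: potency is the fitted concentration of half-maximal effect; plate controls were DMSO wells for no effect and full inhibition by NEM control for full effect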
#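 Deubiquitinase activity read as fluorescence (485/531 nm) after Ub-CHOP2 cleavage activates the enterokinase reporter on its substrate; USP2 core 10nM, Ub-CHOP2 and substrate 25nM each, 30min compound preincubation then 60min RT; data normalized to NEM, curves fitted.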
# Active calls of the source: *; i = inactive; u = inconclusive; x = no result shown. Unless noted, calls come from the whole dose curve; as a rule, active = well fitted curve in the direction sought with a large enough effect; inconclusive = small, poorly fitted or top-dose-only effect, or another doubt; inactive = no such curve, though single readings can be large; an effect the other way counts as inactive or inconclusive.
SMILES,ATXN2 expr inh,ATXN viability,USP1 inh,IL1B secr inh,USP2a inh
O=C(NCc1ccco1)/C(=C/c1cccc(C(F)(F)F)c1)c1nc2ccccc2[nH]1,u,u,2%,-115*,3%
CC(=O)Nc1cc(-c2ccccc2CN(C)C)cn2c(-c3ccc(C(C)=O)cc3)cnc12,-10%,i,x,68,x
Cc1nc2cc(C(=O)OCC(=O)NC34CC5CC(CC(C5)C3)C4)ccc2n1-c1ccccc1,1%,i,-22%,-66*,0%
CSc1ccccc1OCc1cc(C(=O)NCc2cccc(C)n2)no1,42%,i,-35%,-5,0%
O=C(COC(=O)c1c2c(nc3ccccc13)/C(=C/c1ccco1)CC2)NC1CCCC1,5%,x,-6%,-61*,u
O=c1[nH]c(CSc2nc3ccccc3[nH]2)nc2c1cnn2-c1ccccc1,u,u,-20%,-67*,0%
CCC1CCCCN1CCCNC(=O)c1ccc2c(c1)N(Cc1ccc(F)cc1)C(=O)c1ccccc1S2=O (centres undefined),u,u,-3%,-58*,0%
O=C(Nc1cccc(-c2cn3ccccc3n2)c1)c1cnccn1,16%,i,-9%,143,1%
COc1ccc(NC(=O)CN(C)C(=O)CCCc2nc3ccccc3c(=O)[nH]2)cc1,6%,i,-16%,18,1%
COc1ccc(C(=O)NC(=O)COC(=O)C2CC2C)cc1 (centres undefined),-1%,i,-1%,23,-1%
CCOc1cccc(CN2CCC(n3nccc3NC(=O)c3ccc4c(c3)OCO4)CC2)c1,-9%,i,-16%,-4,0%
CCSc1ccccc1C(=O)Nc1ccc([N+](=O)[O-])cc1OC,-28%,i,-5%,0,-3%
COc1cc(/C=C/C(=O)c2ccc3c(c2)OCCO3)cc(Br)c1OCC(=O)N(C)C,20µM*,28µM*,-14%,-104*,1%
CCCCCCN1CC(=O)N2Cc3[nH]c4ccccc4c3C[C@H]2C1=O,0%,i,-24%,-58*,-1%
Cn1cccc1-c1cc(C(=O)N/N=C/c2ccc(Cl)cc2)[nH]n1,-16%,i,-4%,-19,1%
CCC(=O)NC(C)c1cc(Cl)c2cccnc2c1O (centres undefined),8.9µM*,u,x,x,-3%
COc1cc(NC(=S)NCCc2c[nH]c3ccccc23)c(OC)cc1Cl,-10%,i,-8%,-66*,-1%
CCOc1ccc(NC(=O)N2CCC(n3nnc4cc(C)ccc43)CC2)cc1,-3%,i,-9%,-15,1%
CCOc1ccc2nc3cc(N=Nc4ccc(N)nc4N)ccc3c(N)c2c1,u,x,16µM*,38,x
O=c1c2ccccc2nc(/C=C/c2c[nH]c3ccccc23)n1CCO,68%,x,-8%,-92*,0%
COc1ccc(OC)c(NC(=O)c2nc(S(=O)(=O)Cc3ccccc3)ncc2Cl)c1,-25%,18µM*,-6%,-102*,1%
Cc1ccc(NC2=CC(=O)C(=O)c3ccccc32)c(C)c1,x,u,32µM*,-8,0%
CC(C)OCCCn1c(=O)c2ccccc2n2c(CCC(=O)NC3CCN(Cc4ccccc4)CC3)nnc12,-10%,i,-7%,-51*,-3%
CCOc1ccc2[nH]c3c(NCCN(C)C)ncnc3c2c1,x,x,x,x,2%
Clc1ccccc1-c1nn2c(-c3ccncc3)nnc2s1,4%,i,-8%,-67*,3%
SMILES,ATXN2 expr inh,ATXN viability,USP1 inh,IL1B secr inh,USP2a inh
COC(=O)C[C@@H]1CC[C@H](NC(=O)Nc2ccc(F)cc2)[C@@H](CO)O1,x,x,x,7,x
CC1CCC/C=C/C(=O)c2c(O)cc(O)cc2CC(=O)O1 (centres undefined),10µM*,11µM*,7%,-115*,-2%
CCOc1cc(C(=S)N2CCOCC2)ccc1OS(=O)(=O)c1ccc(NC(C)=O)cc1,-21%,i,3%,-53*,-1%
Cc1cccc(CCNC(=O)c2cccc3c2C(=O)N(C2CCCCC2)C3)c1,-15%,i,-30%,-66*,-1%
CC1(C)Cc2c(sc(NC(=O)c3ccc4c(c3)OCCO4)c2C(N)=O)C(C)(C)N1,-24%,i,-16%,-67*,6%
O=C(CNC(=S)N(Cc1ccc(F)cc1)C1CCCCC1)NCC1CCCO1 (centres undefined),-19%,i,-8%,-1,5%
CC(C)(C)[N+]([O-])=Cc1ccc(S(=O)(=O)O)cc1S(=O)(=O)O,13%,x,x,x,x
c1ccc(Nc2nc(NCc3ccco3)c3ccccc3n2)cc1,-31%,i,-19%,-94*,-1%
COc1cccc(/C=N/NC(=O)C(=O)Nc2ccccc2OC(F)(F)C(F)F)c1,-19%,i,-12%,-12,5%
Clc1cncc(Cl)c1N/N=C/c1ccncc1,-2%,i,-9%,-95*,3%
O=C(Nc1ccc(Cl)cc1)C1Cc2c(-c3cccc(F)c3)ccnc2O1 (centres undefined),0%,u,x,-64*,x
O=C(N/N=C/c1cc(Br)ccc1O)C(=O)Nc1ccccc1OC(F)(F)C(F)F,3.2µM*,i,-15%,156,-1%
CCCn1nc(NS(=O)(=O)c2cccc3nonc23)c2cc3cc(C)ccc3nc21,6%,i,-12%,-87*,-1%
COc1ccc(CNC(=O)COc2ccc(S(=O)(=O)N3CCOCC3)cc2C)cc1,-15%,i,-7%,-16,1%
CC(C)C(=O)N1CCN(c2ccccc2NC(=O)c2ccc([N+](=O)[O-])o2)CC1,u,u,-22%,-28,2%
COc1ccc(OC)c(CN2C(=O)CSCC2(C)C(=O)Nc2c(C)cccc2C)c1 (centres undefined),x,x,x,-67*,x
Cc1oc(-c2ccccc2NC(=O)c2ccccn2)nc1CNC(=O)c1ccc(Oc2ccccc2)o1,x,i,x,x,x
COc1ccc(S(=O)(=O)N(C)C[C@@H]2OCc3cnnn3CCCC(=O)N([C@@H](C)CO)C[C@@H]2C)cc1,-6%,i,u,-13,x
CC[n+]1c(/C=C(\C)OC)sc2ccccc21,-10%,i,-17%,-21,2%
O=C(Nc1cccc(S(=O)(=O)C(F)F)c1)c1ccc(S(=O)(=O)N2CCCC2)cc1,u,u,-24%,-88*,6%
CC1=C(C#N)C(C)(C)C(C#N)=C(C)N1,x,i,-12%,5,x
Cc1cccc(N2CCN(C(=O)c3oc(=O)c4ccccc4c3-c3ccccc3)CC2C)c1 (centres undefined),1%,i,-31%,x,x
CCOc1ccccc1OCC(=O)OCc1csc(CC(=O)Nc2ccccc2C)n1,-5%,i,-2%,-11,-1%
CC1=C(C(=O)O)N2C(=O)[C@@H](NC(=O)C(N)c3ccccc3)[C@H]2SC1 (some centres undefined),16%,x,x,x,x
CS(=O)(=O)N(CC(=O)Nc1ccc(S(=O)(=O)N2CCCC2)cc1)c1ccccc1,-12%,i,1%,0,2%
Oc1c(Br)cc(Br)cc1/C=N/Nc1ccc(Cl)nn1,2.8µM*,u,-6%,-15,1%
O=C(O)c1cc([N+](=O)[O-])ccc1NCc1ccccc1,-20%,i,3%,-70*,3%

# Source: PubChem BioAssay
